RPL19A TOR yeast: RPL19A-GFP expression modulators in yeast, primary screen, cell-based, S. cerevisiae, multiplex flow cytometry, MLPCN; AID 2025, 2009; percent response vs DMSO, % at 10 µM; S. cerevisiae RPL19A-GFP strain, 3 h; stronger effect = lower value; 0.3% of 330,000 active;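 active = percent response vs DMSO below 50%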;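 note: median channel GFP fluorescence of the barcoded RPL19A-GFP strain; lower means less RPL19A-GFP as with rapamycin TOR inhibition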
VLA-4 inh: inhibition in human VLA-4 binding assay, primary screen, VLA-4 allosteric modulator project, MLPCN library, flow cytometry, VLA-4 expressing cells; Integrin alpha-4 (Homo sapiens), P13612; ligand binding flow cytometry; inhibition, % (about 7 µM as worked out from the volumes in the protocol); 0.2% of 330,000 active; in the data active = inhibition above about 50%
Target sequence (P13612 whole entry, looked up): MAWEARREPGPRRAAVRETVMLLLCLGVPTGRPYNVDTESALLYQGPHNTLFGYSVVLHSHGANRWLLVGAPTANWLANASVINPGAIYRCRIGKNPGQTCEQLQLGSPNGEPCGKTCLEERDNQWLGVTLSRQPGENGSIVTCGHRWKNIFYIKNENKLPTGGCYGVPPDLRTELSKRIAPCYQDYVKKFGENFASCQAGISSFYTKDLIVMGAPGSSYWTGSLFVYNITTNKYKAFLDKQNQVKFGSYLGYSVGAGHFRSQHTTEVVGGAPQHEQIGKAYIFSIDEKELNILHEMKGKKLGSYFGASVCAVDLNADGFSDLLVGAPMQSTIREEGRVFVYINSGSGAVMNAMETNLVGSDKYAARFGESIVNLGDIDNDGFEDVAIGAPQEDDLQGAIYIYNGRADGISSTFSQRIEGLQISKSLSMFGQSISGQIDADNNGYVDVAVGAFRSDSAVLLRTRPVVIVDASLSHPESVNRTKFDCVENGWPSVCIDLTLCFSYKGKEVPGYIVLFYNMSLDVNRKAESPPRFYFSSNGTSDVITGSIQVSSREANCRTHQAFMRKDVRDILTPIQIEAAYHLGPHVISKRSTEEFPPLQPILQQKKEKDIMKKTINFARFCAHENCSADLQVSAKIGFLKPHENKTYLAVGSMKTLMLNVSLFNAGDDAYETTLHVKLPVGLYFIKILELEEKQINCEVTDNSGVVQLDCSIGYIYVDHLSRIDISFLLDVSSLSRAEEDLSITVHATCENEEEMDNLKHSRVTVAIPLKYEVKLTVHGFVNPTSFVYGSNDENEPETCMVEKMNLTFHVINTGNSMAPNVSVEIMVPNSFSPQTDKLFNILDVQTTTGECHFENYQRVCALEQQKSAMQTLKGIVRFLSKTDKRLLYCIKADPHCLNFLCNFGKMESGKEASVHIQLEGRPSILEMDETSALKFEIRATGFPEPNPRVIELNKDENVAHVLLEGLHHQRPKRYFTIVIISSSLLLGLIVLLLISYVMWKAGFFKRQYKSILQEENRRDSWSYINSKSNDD
CIT2-GFP yeast: modulators of CIT2-GFP expression in yeast, primary screen, S. cerevisiae, GFP fusion, multiplex flow cytometry, MLPCN library | S. cerevisiae CIT2-GFP strain, 3 h; 100 means same as DMSO wells | 0.065% of 320,000 active | GFP response vs DMSO, % at 10 µM;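 active = GFP response relative to DMSO above a set limit, near the screen mean plus 3 SD, cut at about 150% in these data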;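 note: ratio of well median GFP fluorescence to mean of DMSO wells on the plate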
MEP2-GFP yeast: modulators of MEP2-GFP levels in yeast, primary screen, S. cerevisiae, multiplex flow cytometry, MLPCN library; S. cerevisiae MEP2-GFP strain, 3 h; 100% = DMSO control level; GFP response vs DMSO, % at 10 µM; 0.51% of 330,000 active;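 active = GFP response versus DMSO above a set limit, roughly screen mean plus 3 SD, cut at about 180% in these data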;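 note: median GFP fluorescence of the barcode-gated MEP2-GFP cells per well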
AGP1 TOR yeast: modulators of AGP1-GFP expression in yeast TOR pathway, primary screen, cell-based, multiplex flow cytometry, S. cerevisiae, MLPCN library; 3 h; GFP as percent of DMSO wells; GFP response vs DMSO, % at 10 µM; 0.02% of 320,000 active; AID 2066, 2009;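 active = GFP response relative to DMSO above a set limit, near screen average plus 3 SD, cut at about 150% in these data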;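 note: median GFP channel fluorescence of the gated AGP1 strain per well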
LAP4-GFP MLPCN: modulators of LAP4-GFP expression in yeast, primary screen, S. cerevisiae, multiplex flow cytometry, MLPCN library; 0.34% of 320,000 active; GFP response vs DMSO, % at 10 µM; 3 h; median GFP as percent of DMSO wells;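 active = GFP response vs DMSO above a set limit, about the screen mean plus 3 SD, cut at about 150% in these data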
LAP4 cherry2: LAP4-GFP expression modulators in yeast, confirmation, cell-based, second cherry pick, flow cytometry | AID 2621, 2010 | shares compounds with LAP4-GFP MLPCN | GFP response vs DMSO, % at 10 µM | S. cerevisiae LAP4-GFP strain, 3 h | 20% of 590 active;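 active = GFP signal as percent of the solvent control above about 150%, meaning raised reporter expression, limit read from the data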
MEP2-GFP pick2: modulators of MEP2-GFP levels in yeast, confirmation, S. cerevisiae, flow cytometry GFP, second cherry picks | shares compounds with LAP4-GFP MLPCN | S. cerevisiae MEP2-GFP strain, 3 h | GFP response vs DMSO, % at 10 µM | 10% of 590 active | AID 2622, 2010;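 active = GFP signal above 150% of the solvent control wells, that is a rise of more than half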;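 note: median channel GFP fluorescence of all gated yeast cells per well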
RPL19A-GFP pick2: RPL19A-GFP modulators in TOR pathway yeast, confirmation, cell-based, S. cerevisiae, flow cytometry, second cherry pick; shares compounds with LAP4-GFP MLPCN; S. cerevisiae RPL19A-GFP strain, 3 h; stronger effect = lower value; 100% means same as DMSO wells; GFP response vs DMSO, % at 10 µM; 3% of 590 active;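 active = under 65% GFP response relative to DMSO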;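 note: median GFP channel fluorescence per well over the all cells gate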
CIT2 GFP CP2: modulators of CIT2-GFP expression in yeast, confirmation, flow cytometry, second cherry pick, single plex; shares compounds with LAP4-GFP MLPCN; S. cerevisiae CIT2-GFP strain, 3 h; DMSO control wells read 100%; GFP response vs DMSO, % at 10 µM; 8% of 590 active; AID 2624, 2010;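 active = GFP response vs DMSO above about 150%, limit read from the data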;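 note: median green fluorescence per well over all gated yeast cells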
AGP1 GFP CP2: AGP1-GFP expression modulators, hit retest, confirmation, cell-based, flow cytometry, S. cerevisiae, cherry pick set 2. shares compounds with LAP4-GFP MLPCN. S. cerevisiae AGP1-GFP strain, 3 h. percent response vs DMSO, % at 10 µM. 590 tested, under 10 active;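 active = over 150 percent of DMSO response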;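 note: median GFP channel fluorescence over all cells without mother daughter split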
Yeast autofluor: compound autofluorescence in yeast s288c, dose response, artefact control for yeast TOR pathway GFP screen, s288c strain | 610 tested, under 10 active | AID 2757, 2010 | S. cerevisiae s288c, 520 nm autofluorescence, flow cytometry, 3 h; stronger effect = higher value; zero means same as solvent-only cells | fluorescence change (kMESF span) at 33 µM | shares compounds with LAP4-GFP MLPCN;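 active = fluorescence span over the dose series, or activity score, above about 33, limit read from the data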
Yeast autofl DR: autofluorescence of compounds in yeast s288c, dose response, artefact control for yeast TOR pathway GFP screen, primary hits, KU SAR, s288c parental; S. cerevisiae s288c parental, compound autofluorescence, flow cytometry, 3 h; fluorescence change (span) at 33 µM; 110 tested, under 10 active; shares compounds with LAP4-GFP MLPCN;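 active = fluorescence change span, or the activity score built from it, above 25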
TORC1 bypass gr: wild-type yeast growth inhibition sparing TORC1 bypass cells, mechanism study for yeast TOR pathway GFP screen, BY4741 wild type, TORC1 bypass strain; shares compounds with LAP4-GFP MLPCN; S. cerevisiae BY4741 spot growth rating, 48-72 h; stronger effect = lower value; growth rating (0-3) at 30 µM; 120 tested, under 10 active;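 active = growth rating at most 1 for wild type yeast while the TORC1 bypass strain still grows fully, rated 3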
Each line names hits and unclear results; the compound was inactive in the other large screens (follow-up assays come after a bar, where shown). An excerpt weighted towards active compounds, which were near 1.1% of everything screened.

CCc1ccc2[nH]c(C(=O)Nc3ccc(C)c(F)c3)cc2c1	none
COc1cccc2cc(-c3nc4ccccc4o3)c(=O)oc12	none | LAP4 cherry2 inactive | MEP2-GFP pick2 inactive | RPL19A-GFP pick2 60 | CIT2 GFP CP2 inactive | AGP1 GFP CP2 inactive | Yeast autofluor inactive
N#CCc1ccc(NC(=O)c2cc(S(=O)(=O)N3CCOCC3)ccc2Cl)cc1	none
Nc1nc(SCC(=O)N2CCCc3ccccc32)n[nH]1	none
CSc1ccccc1OCc1cc(C(=O)N2CCc3[nH]cnc3C2c2ccccn2)no1 (centres undefined)	none
O=c1[nH]c(-c2ccccc2)cnc1-c1ccccc1	none
CC(=O)SC(C[N+](=O)[O-])c1cn(C(C)=O)c2ccccc12 (centres undefined)	LAP4-GFP MLPCN 229.3 | Yeast autofluor inactive | Yeast autofl DR inactive | TORC1 bypass gr inactive
Cc1ccc(S(=O)(=O)c2ncccc2[N+](=O)[O-])cc1	LAP4-GFP MLPCN 199 | Yeast autofluor inactive | Yeast autofl DR inactive | TORC1 bypass gr inactive
O=C(Sc1cccc2cccnc12)c1ccccc1Br	LAP4-GFP MLPCN 166.0 | Yeast autofluor inactive
O=c1oc(/C=C/c2ccc([N+](=O)[O-])s2)nc2ccccc12	CIT2-GFP yeast 161, MEP2-GFP yeast 185, LAP4-GFP MLPCN 154 | Yeast autofluor inactive
CCOc1ccc(S(=O)(=O)N(CC)CC(=O)NC2CCS(=O)(=O)C2)cc1 (centres undefined)	none
CC(=O)Nc1ncnc2c1c(-c1ccc(Cl)cc1)nn2C(C)(C)C	none | LAP4 cherry2 inactive | MEP2-GFP pick2 inactive | RPL19A-GFP pick2 59 | CIT2 GFP CP2 inactive | AGP1 GFP CP2 inactive | Yeast autofluor inactive | Yeast autofl DR inactive | TORC1 bypass gr inactive
CN(CC(=O)Nc1ccc(F)cc1)C(=O)C1CC(=O)N(Cc2ccccc2)C1 (centres undefined)	none
Cc1ccc(S(=O)(=O)N2CCC(C(=O)OCC(=O)N3CCCC(C)C3)CC2)cc1C (centres undefined)	none
CCN(Cc1nc(-c2cccc(C)c2)no1)C(=O)c1ccc2c(c1)OCO2	none
COc1cccc(NC(=O)c2cc3c(=O)n4ccccc4nc3n(CC(C)C)c2=N)c1	none
COc1ccc2[nH]c(C(=O)O)c(CCN3C(=O)c4cccc([N+](=O)[O-])c4C3=O)c2c1	none | LAP4 cherry2 inactive | MEP2-GFP pick2 inactive | RPL19A-GFP pick2 inactive | CIT2 GFP CP2 inactive | AGP1 GFP CP2 inactive
COc1ccc(CNc2cccc3[nH]c(C(F)(F)F)nc23)cc1OC	none
O=c1cc(CSc2ccc(Cl)cc2)nc(-c2ccccn2)[nH]1	LAP4-GFP MLPCN 211 | LAP4 cherry2 264 | MEP2-GFP pick2 169 | RPL19A-GFP pick2 inactive | CIT2 GFP CP2 inactive | AGP1 GFP CP2 inactive | Yeast autofluor inactive | Yeast autofl DR inactive | TORC1 bypass gr inactive
O=C1Nc2ccccc2/C1=C\C(=O)c1ccccc1	LAP4-GFP MLPCN 226.0 | Yeast autofluor inactive
Cc1cc(C)c2c(N)c(C(=O)NN)sc2n1	none
COc1cc(N=c2ssnc2Cl)c(OC)cc1Cl	LAP4-GFP MLPCN 162 | LAP4 cherry2 159 | MEP2-GFP pick2 inactive | RPL19A-GFP pick2 inactive | CIT2 GFP CP2 inactive | AGP1 GFP CP2 inactive | Yeast autofluor inactive
Cc1[nH]c(-c2ccccn2)nc(=S)c1Cl	LAP4-GFP MLPCN 266.9 | Yeast autofluor inactive
CCOP(=O)(OCC)C(Nc1cccc([N+](=O)[O-])c1)c1ccc(OC)cc1 (centres undefined)	none | LAP4 cherry2 inactive | MEP2-GFP pick2 inactive | RPL19A-GFP pick2 inactive | CIT2 GFP CP2 inactive | AGP1 GFP CP2 inactive
O=C(CCNC(=O)N1CCn2c1nc1ccccc12)NCc1ccc(F)cc1	none | LAP4 cherry2 inactive | MEP2-GFP pick2 inactive | RPL19A-GFP pick2 inactive | CIT2 GFP CP2 inactive | AGP1 GFP CP2 inactive
CCCCC(=O)NNC(=S)NC(=O)c1ccc(C)cc1	LAP4-GFP MLPCN 192.8 | Yeast autofluor inactive | Yeast autofl DR inactive | TORC1 bypass gr inactive
Cc1c(N2C(=O)/C(=C\c3ccccc3O)SC2=S)c(=O)n(-c2ccccc2)n1C	LAP4-GFP MLPCN 169.8 | Yeast autofluor inactive
COc1ccc(-c2cc(=O)c3c(OC)c(OC)c(OC)c(OC)c3o2)cc1OC	LAP4-GFP MLPCN 234 | LAP4 cherry2 inactive | MEP2-GFP pick2 inactive | RPL19A-GFP pick2 inactive | CIT2 GFP CP2 inactive | AGP1 GFP CP2 inactive
CC(=O)N(C(C)=O)c1ncnc2c1c(-c1ccc(Cl)cc1)nn2C(C)(C)C	none | LAP4 cherry2 inactive | MEP2-GFP pick2 inactive | RPL19A-GFP pick2 inactive | CIT2 GFP CP2 inactive | AGP1 GFP CP2 inactive | Yeast autofluor inactive

Assay outcomes (PubChem BioAssay)
